According to PMC7862700, “An all-to-all approach to the identification of sequence-specific readers for epigenetic DNA modifications on cytosine”:

Columns and labels:
Assay in all cases: DAPPL (digital affinity profiling via proximity ligation, sequencing); 10 mM Tris-HCl pH 7.5, 50 mM NaCl, 1 mM DTT, 4% glycerol, room temperature, 30 min; GST-TFs on glutathione beads, 16-mer random dsDNA library, 0.1% formaldehyde crosslink after washing; high values mean tight binding
Details in all cases: protein: recombinant; tags: N-terminal GST; dsDNA, one strand shown
ERF = molecular target: T1, ERF (Homo sapiens, UniProt P50548 1-548)
T1 sequence: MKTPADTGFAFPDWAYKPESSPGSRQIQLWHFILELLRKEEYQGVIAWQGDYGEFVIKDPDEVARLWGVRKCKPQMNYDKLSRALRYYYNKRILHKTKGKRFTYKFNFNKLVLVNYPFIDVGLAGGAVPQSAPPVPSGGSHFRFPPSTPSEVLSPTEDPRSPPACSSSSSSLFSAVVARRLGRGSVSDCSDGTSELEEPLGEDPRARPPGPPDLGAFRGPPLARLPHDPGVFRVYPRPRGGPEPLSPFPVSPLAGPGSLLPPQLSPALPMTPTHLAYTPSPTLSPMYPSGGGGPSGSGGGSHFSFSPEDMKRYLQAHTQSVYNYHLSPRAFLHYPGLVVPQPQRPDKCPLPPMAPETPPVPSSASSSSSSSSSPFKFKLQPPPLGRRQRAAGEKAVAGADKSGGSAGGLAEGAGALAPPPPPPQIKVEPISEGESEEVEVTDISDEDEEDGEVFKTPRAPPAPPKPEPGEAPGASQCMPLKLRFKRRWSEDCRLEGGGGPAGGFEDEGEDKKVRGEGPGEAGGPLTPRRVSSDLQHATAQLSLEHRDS
In short: (§1)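 After expression in yeast as GST fusions, human transcription factors were bound to glutathione beads, DNA-barcoded and mixed with a tag-only sample. The pools were incubated with 200 nmole of a 16-mer random double-stranded DNA library in Tris/NaCl/DTT/glycerol buffer (30 min, room temperature), washed and crosslinked with 0.1% formaldehyde. Proximity ligation with BsaI/T4 ligase ran for 1 h at 37 °C, before PCR amplification and sequencing on an Illumina NextSeq500. Binding signal is a hexamer's read frequency for a factor divided by its frequency for the tag-only sample.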

ETV3L = molecular target: T2, ETV3L (Homo sapiens, UniProt Q6ZN32 1-361)
T2 sequence: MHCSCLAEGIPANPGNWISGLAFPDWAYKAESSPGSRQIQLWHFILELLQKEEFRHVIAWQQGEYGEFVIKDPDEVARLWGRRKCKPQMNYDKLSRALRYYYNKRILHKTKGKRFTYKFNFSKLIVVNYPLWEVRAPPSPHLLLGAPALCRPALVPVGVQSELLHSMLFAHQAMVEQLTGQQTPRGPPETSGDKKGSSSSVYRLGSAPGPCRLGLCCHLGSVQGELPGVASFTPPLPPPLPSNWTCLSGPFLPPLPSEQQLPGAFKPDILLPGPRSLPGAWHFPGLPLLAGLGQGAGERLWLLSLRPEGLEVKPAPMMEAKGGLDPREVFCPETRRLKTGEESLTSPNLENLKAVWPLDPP
In short: as §1

ETS2 = molecular target: T3, ETS2 (Homo sapiens, UniProt P15036 1-469)
T3 sequence: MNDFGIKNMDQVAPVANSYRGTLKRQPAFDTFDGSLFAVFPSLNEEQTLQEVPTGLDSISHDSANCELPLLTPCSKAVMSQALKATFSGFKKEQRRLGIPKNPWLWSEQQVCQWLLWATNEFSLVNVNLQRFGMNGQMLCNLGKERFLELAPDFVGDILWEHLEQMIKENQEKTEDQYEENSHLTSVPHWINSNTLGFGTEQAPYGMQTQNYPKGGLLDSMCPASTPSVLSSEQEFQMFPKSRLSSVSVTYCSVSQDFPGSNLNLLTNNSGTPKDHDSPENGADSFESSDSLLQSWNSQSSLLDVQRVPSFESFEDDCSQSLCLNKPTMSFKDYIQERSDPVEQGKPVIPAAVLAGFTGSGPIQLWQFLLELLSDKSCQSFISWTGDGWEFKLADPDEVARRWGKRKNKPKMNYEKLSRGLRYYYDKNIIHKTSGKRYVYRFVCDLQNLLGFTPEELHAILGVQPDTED
In short: as §1

SPDEF = molecular target: T4, SPDEF (Homo sapiens, UniProt O95238 1-335)
T4 sequence: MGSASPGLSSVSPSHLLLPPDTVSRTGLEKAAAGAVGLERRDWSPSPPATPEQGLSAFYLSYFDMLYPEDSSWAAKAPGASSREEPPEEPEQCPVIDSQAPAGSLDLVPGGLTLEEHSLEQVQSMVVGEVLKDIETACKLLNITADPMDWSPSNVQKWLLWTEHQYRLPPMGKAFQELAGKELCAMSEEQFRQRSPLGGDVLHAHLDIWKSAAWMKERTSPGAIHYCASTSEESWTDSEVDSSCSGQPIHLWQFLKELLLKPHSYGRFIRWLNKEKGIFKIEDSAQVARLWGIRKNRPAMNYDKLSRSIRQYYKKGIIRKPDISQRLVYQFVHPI
In short: as §1

ETV7 = molecular target: T5, ETV7 (Homo sapiens, UniProt Q9Y603 1-341)
T5 sequence: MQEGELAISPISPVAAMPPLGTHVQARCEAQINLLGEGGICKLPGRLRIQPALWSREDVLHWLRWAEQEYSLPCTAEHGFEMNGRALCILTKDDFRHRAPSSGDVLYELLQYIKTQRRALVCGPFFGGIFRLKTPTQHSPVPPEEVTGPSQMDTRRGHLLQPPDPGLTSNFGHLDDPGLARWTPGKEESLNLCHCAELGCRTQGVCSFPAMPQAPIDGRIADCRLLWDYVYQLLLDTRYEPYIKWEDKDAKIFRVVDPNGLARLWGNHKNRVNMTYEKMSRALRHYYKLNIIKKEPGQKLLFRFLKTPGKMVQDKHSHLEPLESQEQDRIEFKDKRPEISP
In short: as §1

ETV3 = molecular target: T6, ETV3 (Homo sapiens, UniProt P41162-2 1-143)
T6 sequence: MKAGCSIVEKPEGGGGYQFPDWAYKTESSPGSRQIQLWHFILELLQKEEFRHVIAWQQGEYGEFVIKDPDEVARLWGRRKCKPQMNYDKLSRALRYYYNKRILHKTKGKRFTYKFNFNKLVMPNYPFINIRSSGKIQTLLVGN
In short: as §1

ETV6 = ETV6 (Homo sapiens, UniProt P41212 1-452)
In short: as §1

ELF5 = molecular target: T7, ELF5 (Homo sapiens, UniProt Q9UKW6-2 1-255)
T7 sequence: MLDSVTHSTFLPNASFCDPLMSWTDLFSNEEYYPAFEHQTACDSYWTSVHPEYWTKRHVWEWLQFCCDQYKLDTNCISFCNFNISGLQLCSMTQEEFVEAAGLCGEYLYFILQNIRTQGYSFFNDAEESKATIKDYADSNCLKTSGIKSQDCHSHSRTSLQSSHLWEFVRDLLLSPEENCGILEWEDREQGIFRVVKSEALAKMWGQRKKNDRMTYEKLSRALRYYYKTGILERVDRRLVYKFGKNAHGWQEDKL
In short: as §1

Chain of ETV6 (P41212 whole entry): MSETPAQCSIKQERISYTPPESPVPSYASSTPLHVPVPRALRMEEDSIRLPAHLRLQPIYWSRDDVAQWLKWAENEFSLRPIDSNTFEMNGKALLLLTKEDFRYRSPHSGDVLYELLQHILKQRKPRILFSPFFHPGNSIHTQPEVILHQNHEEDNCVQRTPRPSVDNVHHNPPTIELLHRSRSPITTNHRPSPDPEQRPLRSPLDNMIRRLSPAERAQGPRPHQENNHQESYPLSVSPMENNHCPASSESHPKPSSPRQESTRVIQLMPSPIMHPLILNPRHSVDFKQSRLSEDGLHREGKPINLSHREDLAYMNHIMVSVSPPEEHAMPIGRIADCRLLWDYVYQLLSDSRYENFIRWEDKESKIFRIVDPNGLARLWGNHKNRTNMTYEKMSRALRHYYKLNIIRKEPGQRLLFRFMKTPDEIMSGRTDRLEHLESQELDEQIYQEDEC

Sequence | binding signal (ERF) | binding signal (ETV3L) | binding signal (ETS2) | binding signal (SPDEF) | binding signal (ETV7) | binding signal (ETV3) | binding signal (ETV6) | binding signal (ELF5)
CTGAGC | 1.06 fold enrichment (6-mer frequency, TF over GST control) | 1.14 fold enrichment (6-mer frequency, TF over GST control) | 1.15 fold enrichment (6-mer frequency, TF over GST control) | 1.16 fold enrichment (6-mer frequency, TF over GST control) | 1.16 fold enrichment (6-mer frequency, TF over GST control) | 1.01 fold enrichment (6-mer frequency, TF over GST control) | 1.16 fold enrichment (6-mer frequency, TF over GST control) | –
AGCAGC | 1.08 fold enrichment (6-mer frequency, TF over GST control) | 1.09 fold enrichment (6-mer frequency, TF over GST control) | 1.2 fold enrichment (6-mer frequency, TF over GST control) | 1.02 fold enrichment (6-mer frequency, TF over GST control) | 1.19 fold enrichment (6-mer frequency, TF over GST control) | 1.08 fold enrichment (6-mer frequency, TF over GST control) | 1.04 fold enrichment (6-mer frequency, TF over GST control) | –
GGCATT | 1.08 fold enrichment (6-mer frequency, TF over GST control) | 1.06 fold enrichment (6-mer frequency, TF over GST control) | 1.09 fold enrichment (6-mer frequency, TF over GST control) | 1 fold enrichment (6-mer frequency, TF over GST control) | 1.05 fold enrichment (6-mer frequency, TF over GST control) | 1.07 fold enrichment (6-mer frequency, TF over GST control) | 1.12 fold enrichment (6-mer frequency, TF over GST control) | –
CGAGCT | 1.09 fold enrichment (6-mer frequency, TF over GST control) | 1.02 fold enrichment (6-mer frequency, TF over GST control) | 1.07 fold enrichment (6-mer frequency, TF over GST control) | 1.04 fold enrichment (6-mer frequency, TF over GST control) | 1.02 fold enrichment (6-mer frequency, TF over GST control) | 1.06 fold enrichment (6-mer frequency, TF over GST control) | 1.01 fold enrichment (6-mer frequency, TF over GST control) | –
GGCTAG | 1.17 fold enrichment (6-mer frequency, TF over GST control) | 1.06 fold enrichment (6-mer frequency, TF over GST control) | 1.14 fold enrichment (6-mer frequency, TF over GST control) | 1.14 fold enrichment (6-mer frequency, TF over GST control) | 1.2 fold enrichment (6-mer frequency, TF over GST control) | 1.13 fold enrichment (6-mer frequency, TF over GST control) | 1.18 fold enrichment (6-mer frequency, TF over GST control) | –
GCTTGG | 1.18 fold enrichment (6-mer frequency, TF over GST control) | 1.01 fold enrichment (6-mer frequency, TF over GST control) | 1.14 fold enrichment (6-mer frequency, TF over GST control) | 1.08 fold enrichment (6-mer frequency, TF over GST control) | 1.13 fold enrichment (6-mer frequency, TF over GST control) | 1.02 fold enrichment (6-mer frequency, TF over GST control) | 1.13 fold enrichment (6-mer frequency, TF over GST control) | –
CGAGTT | 1.08 fold enrichment (6-mer frequency, TF over GST control) | 1.16 fold enrichment (6-mer frequency, TF over GST control) | 1.07 fold enrichment (6-mer frequency, TF over GST control) | 1.02 fold enrichment (6-mer frequency, TF over GST control) | 1.08 fold enrichment (6-mer frequency, TF over GST control) | 1.12 fold enrichment (6-mer frequency, TF over GST control) | 1.13 fold enrichment (6-mer frequency, TF over GST control) | –
ATAAGC | 1.18 fold enrichment (6-mer frequency, TF over GST control) | 1.12 fold enrichment (6-mer frequency, TF over GST control) | 1.08 fold enrichment (6-mer frequency, TF over GST control) | 1.07 fold enrichment (6-mer frequency, TF over GST control) | 1.11 fold enrichment (6-mer frequency, TF over GST control) | 1.11 fold enrichment (6-mer frequency, TF over GST control) | 1.02 fold enrichment (6-mer frequency, TF over GST control) | –
GCCAAT | 1.11 fold enrichment (6-mer frequency, TF over GST control) | 1.05 fold enrichment (6-mer frequency, TF over GST control) | 1.06 fold enrichment (6-mer frequency, TF over GST control) | 1.07 fold enrichment (6-mer frequency, TF over GST control) | 1.06 fold enrichment (6-mer frequency, TF over GST control) | 1.1 fold enrichment (6-mer frequency, TF over GST control) | – | –
CACACG | 1.12 fold enrichment (6-mer frequency, TF over GST control) | 1.21 fold enrichment (6-mer frequency, TF over GST control) | 1.12 fold enrichment (6-mer frequency, TF over GST control) | 1.16 fold enrichment (6-mer frequency, TF over GST control) | – | 1.1 fold enrichment (6-mer frequency, TF over GST control) | 1.18 fold enrichment (6-mer frequency, TF over GST control) | 1.04 fold enrichment (6-mer frequency, TF over GST control)
GGTCTA | 1.07 fold enrichment (6-mer frequency, TF over GST control) | 1.11 fold enrichment (6-mer frequency, TF over GST control) | 1.05 fold enrichment (6-mer frequency, TF over GST control) | 1.08 fold enrichment (6-mer frequency, TF over GST control) | – | 1.05 fold enrichment (6-mer frequency, TF over GST control) | 1.04 fold enrichment (6-mer frequency, TF over GST control) | 1.04 fold enrichment (6-mer frequency, TF over GST control)
ATCAAT | 1.15 fold enrichment (6-mer frequency, TF over GST control) | 1.03 fold enrichment (6-mer frequency, TF over GST control) | 1.05 fold enrichment (6-mer frequency, TF over GST control) | 1.03 fold enrichment (6-mer frequency, TF over GST control) | 1.12 fold enrichment (6-mer frequency, TF over GST control) | 1.14 fold enrichment (6-mer frequency, TF over GST control) | 1.07 fold enrichment (6-mer frequency, TF over GST control) | –
TTTAGT | 1.03 fold enrichment (6-mer frequency, TF over GST control) | 1.09 fold enrichment (6-mer frequency, TF over GST control) | 1.04 fold enrichment (6-mer frequency, TF over GST control) | 1.04 fold enrichment (6-mer frequency, TF over GST control) | – | 1.11 fold enrichment (6-mer frequency, TF over GST control) | 1.12 fold enrichment (6-mer frequency, TF over GST control) | –
AGCCCT | 1.11 fold enrichment (6-mer frequency, TF over GST control) | 1.12 fold enrichment (6-mer frequency, TF over GST control) | 1.16 fold enrichment (6-mer frequency, TF over GST control) | 1.07 fold enrichment (6-mer frequency, TF over GST control) | – | 1.15 fold enrichment (6-mer frequency, TF over GST control) | 1.11 fold enrichment (6-mer frequency, TF over GST control) | 1.08 fold enrichment (6-mer frequency, TF over GST control)
CGCCTA | 1.15 fold enrichment (6-mer frequency, TF over GST control) | 1.25 fold enrichment (6-mer frequency, TF over GST control) | 1.19 fold enrichment (6-mer frequency, TF over GST control) | 1.15 fold enrichment (6-mer frequency, TF over GST control) | – | 1.2 fold enrichment (6-mer frequency, TF over GST control) | 1.14 fold enrichment (6-mer frequency, TF over GST control) | 1.18 fold enrichment (6-mer frequency, TF over GST control)
TGTGGA | 1.15 fold enrichment (6-mer frequency, TF over GST control) | 1.17 fold enrichment (6-mer frequency, TF over GST control) | 1.02 fold enrichment (6-mer frequency, TF over GST control) | 1.1 fold enrichment (6-mer frequency, TF over GST control) | – | 1.02 fold enrichment (6-mer frequency, TF over GST control) | 1.07 fold enrichment (6-mer frequency, TF over GST control) | 1.02 fold enrichment (6-mer frequency, TF over GST control)
